# Measurements as given in the supplement of paper PMC3545927.
# Some of the results follow. The true hit rate is not given.
# B1: HC2437 (peptide)
# chain: CASREVPCHRAGNASASA
# B2: HC56 (peptide)
# chain: CATTPTSGSWAGNASASA
# B3: HC2458 (peptide)
# chain: CAETEVPCHRAGNASASA
# B4: FS-2820 (peptide)
# chain: CARSSKDTSTAGNASASA
# B5: FS-3178 (peptide)
# chain: CAWSKRSLSQAGNASASA
# B6: FS-3223 (peptide)
# chain: CARKNRSKNQAGNASASA
# B7: FS-1973 (peptide)
# chain: CARSKRSKNQAGNASASA
# B8: FS-1931 (peptide)
# chain: CARSKRSPGGAGNASASA
# B9: FS-3089 (peptide)
# chain: CARSPRGVLRAGNASASA
# B10: FS-2183 (peptide)
# chain: CARSKRSLSCAGNASASA
# B11: FS-1932 (peptide)
# chain: CARSPRSASTAGNASASA
# B12: HC1683 (peptide)
# chain: CAMAECSQHLAGNASASA
# B13: HC1366 (peptide)
# chain: CAEANAEDVVAGNASASA
# B14: HC1042 (peptide)
# chain: CAKHMWNFISAGNASASA
# B15: HC317 (peptide)
# chain: CAITGHRMAWAGNASASA
# B16: HC413 (peptide)
# chain: CAPVYCFTPSAGNASASA
# B17: FS-2809 (peptide)
# chain: CARSKRCSCSAGNASASA
# B18: FS-3091 (peptide)
# chain: CARSPRSPPGAGNASASA
# B19: FS-2184 (peptide)
# chain: CARSKRSSSHAGNASASA
# B20: FS-3206 (peptide)
# chain: CARSKRDPIIAGNASASA
# B21: FS-1869 (peptide)
# chain: CARSKRNIIGAGNASASA
# B22: FS-3074 (peptide)
# chain: CARSARSPPGAGNASASA
# B23: FS-3098 (peptide)
# chain: CARSSRSPPGAGNASASA
# B24: FS-2320 (peptide)
# chain: CARYQRSHDDAGNASASA
# B25: FS-311 (peptide)
# chain: CAVPPRYPRDAGNASASA
# B26: FS-2803 (peptide)
# chain: CARRWREVEEAGNASASA
# B27: FS-3087 (peptide)
# chain: CARSLREFEEAGNASASA
# B28: FS-2850 (peptide)
# chain: CARYPRNVEEAGNASASA
# B29: FS-2538 (peptide)
# chain: CARYPRDVRDAGNASASA
# B30: HC2463 (peptide)
# chain: CAATPCSAHLAGNASASA
# B31: HC728 (peptide)
# chain: CARHADVIPVAGNASASA
# B32: HC1032 (peptide)
# chain: CAAEVIAPAVAGNASASA
# B33: HC2048 (peptide)
# chain: CAVVCCSWSYAGNASASA
# B34: FS-1215 (peptide)
# chain: CAILWRLKRQAGNASASA
# B35: FS-1038 (peptide)
# chain: CANDSRLKRQAGNASASA
# B36: FS-1647 (peptide)
# chain: CANDSRHLRNAGNASASA
# B37: FS-419 (peptide)
# chain: CAFRARQIRYAGNASASA
# B38: FS-354 (peptide)
# chain: CALNKSFRRAAGNASASA
# B39: HC90 (peptide)
# chain: CAVVCRSMSYAGNASASA
# B40: FS-64 (peptide)
# chain: CANRARFRRAAGNASASA
# B41: FS-929 (peptide)
# chain: CAFSHRQVRYAGNASASA
# B42: FS-526 (peptide)
# chain: CAFRARFRRLAGNASASA
# B43: HC1951 (peptide)
# chain: CADCTTPCSGAGNASASA
# Target: furin, P09958
# Experiment: furin cleavage Z-score vs untreated control; higher = more cleavage, active = 3.5 or more, inactive = 1 or less, 8 variable residues between constant flanks
# Outline: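 Reactions of 0.01 ml ran for 7.5, 15 or 30 min in 50 mM HEPES pH 7.5 with CaCl2 and NaCl, at 1:10 enzyme:substrate. In them, purified furin acted on bead-held 8-mer peptides fused to a cDNA oligonucleotide. The cleavage Z-score was obtained by lowess-adjusting log sequencing counts of released DNA against furin-free reactions and scaling by median absolute deviation.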
# furin, P09958, sequence (P09958 whole entry): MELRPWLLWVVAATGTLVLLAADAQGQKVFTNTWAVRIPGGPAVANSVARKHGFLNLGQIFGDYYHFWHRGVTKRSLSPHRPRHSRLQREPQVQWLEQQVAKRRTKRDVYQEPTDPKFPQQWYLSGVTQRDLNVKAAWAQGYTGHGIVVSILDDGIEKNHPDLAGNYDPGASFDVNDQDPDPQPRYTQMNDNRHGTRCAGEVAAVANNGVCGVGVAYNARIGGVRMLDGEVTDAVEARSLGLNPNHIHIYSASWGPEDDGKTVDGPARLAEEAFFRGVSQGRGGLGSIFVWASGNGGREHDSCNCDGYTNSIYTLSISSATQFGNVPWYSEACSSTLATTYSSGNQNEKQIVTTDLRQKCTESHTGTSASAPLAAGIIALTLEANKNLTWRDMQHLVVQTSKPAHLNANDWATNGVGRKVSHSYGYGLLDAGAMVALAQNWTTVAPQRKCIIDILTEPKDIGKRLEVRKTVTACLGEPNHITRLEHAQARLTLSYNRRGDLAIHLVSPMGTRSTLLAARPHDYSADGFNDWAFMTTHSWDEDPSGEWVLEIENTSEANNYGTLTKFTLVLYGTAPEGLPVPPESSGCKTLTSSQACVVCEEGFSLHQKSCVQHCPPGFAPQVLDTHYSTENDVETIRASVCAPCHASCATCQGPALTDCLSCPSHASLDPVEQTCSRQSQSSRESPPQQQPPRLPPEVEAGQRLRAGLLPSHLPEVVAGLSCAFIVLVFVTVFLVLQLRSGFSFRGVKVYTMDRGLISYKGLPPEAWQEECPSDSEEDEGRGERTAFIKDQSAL
Sequence,furin cleavage Z-score (7.5 min),furin cleavage Z-score (15 min),furin cleavage Z-score (30 min)
B1,0.554 (inactive),0.537 (inactive),0.935 (inactive)
B2,-1.1 (inactive),-0.337 (inactive),-0.847 (inactive)
B3,0.00837 (inactive),0.231 (inactive),0.879 (inactive)
B4,-0.514 (inactive),-1.51 (inactive),-0.361 (inactive)
B5,0.451 (inactive),1.67,2.52
B6,0.698 (inactive),-0.524 (inactive),0.1 (inactive)
B7,5.82 (active),7.57 (active),6.19 (active)
B8,9.79 (active),8.88 (active),8.01 (active)
B9,-0.934 (inactive),-0.739 (inactive),-0.752 (inactive)
B10,1.81,2.42,5.07 (active)
B11,4.66 (active),5.46 (active),7.33 (active)
B12,0.693 (inactive),-0.153 (inactive),0.354 (inactive)
B13,0.916 (inactive),-1.42 (inactive),-0.854 (inactive)
B14,-0.105 (inactive),-0.376 (inactive),-0.363 (inactive)
B15,-0.992 (inactive),-0.446 (inactive),-1.11 (inactive)
B16,0.856 (inactive),1.3,0.586 (inactive)
B17,0.463 (inactive),-0.402 (inactive),1.36
B18,2.88,4.13 (active),4.13 (active)
B19,7.92 (active),8.7 (active),6.8 (active)
B20,-1.19 (inactive),0.347 (inactive),1.06
B21,6.5 (active),8.47 (active),8.95 (active)
B22,-0.433 (inactive),-0.609 (inactive),-0.311 (inactive)

Sequence,furin cleavage Z-score (7.5 min),furin cleavage Z-score (15 min),furin cleavage Z-score (30 min)
B23,-0.0484 (inactive),0.711 (inactive),1.37
B24,0.707 (inactive),-0.328 (inactive),0.764 (inactive)
B25,5.8 (active),6.12 (active),6.06 (active)
B26,-0.554 (inactive),-1.56 (inactive),0.0666 (inactive)
B27,-2.22 (inactive),0.955 (inactive),0.853 (inactive)
B28,4.99 (active),7.34 (active),7.13 (active)
B29,8.26 (active),9.51 (active),6.93 (active)
B30,0.828 (inactive),1.41,1.31
B31,-2.29 (inactive),-0.0929 (inactive),-1.98 (inactive)
B32,-0.225 (inactive),-0.402 (inactive),-0.162 (inactive)
B33,-1.44 (inactive),-0.879 (inactive),-0.0857 (inactive)
B34,10.9 (active),9.84 (active),7.41 (active)
B35,6.07 (active),5.6 (active),6.15 (active)
B36,0.543 (inactive),0.626 (inactive),1.57
B37,2.8,5.19 (active),2.15
B38,0.697 (inactive),-0.445 (inactive),1.37
B39,1.85,0.752 (inactive),0.571 (inactive)
B40,8.77 (active),9.51 (active),7.84 (active)
B41,0.403 (inactive),1.8,2.61
B42,10.4 (active),12.1 (active),9.87 (active)
B43,0.95 (inactive),0.00642 (inactive),1.2
